Assay results: the supplement of paper PMC10681739

Tests used:
ETS1 [1] = target: T1, ETS1 (UniProt P14921); assay: ETS1 binding intensity (PBM fluorescence), ETS1 alone (arbitrary fluorescence units); higher = stronger binding; details: ETS1 concentration 1 nM; RUNX1 concentration 0 nM
T1 sequence: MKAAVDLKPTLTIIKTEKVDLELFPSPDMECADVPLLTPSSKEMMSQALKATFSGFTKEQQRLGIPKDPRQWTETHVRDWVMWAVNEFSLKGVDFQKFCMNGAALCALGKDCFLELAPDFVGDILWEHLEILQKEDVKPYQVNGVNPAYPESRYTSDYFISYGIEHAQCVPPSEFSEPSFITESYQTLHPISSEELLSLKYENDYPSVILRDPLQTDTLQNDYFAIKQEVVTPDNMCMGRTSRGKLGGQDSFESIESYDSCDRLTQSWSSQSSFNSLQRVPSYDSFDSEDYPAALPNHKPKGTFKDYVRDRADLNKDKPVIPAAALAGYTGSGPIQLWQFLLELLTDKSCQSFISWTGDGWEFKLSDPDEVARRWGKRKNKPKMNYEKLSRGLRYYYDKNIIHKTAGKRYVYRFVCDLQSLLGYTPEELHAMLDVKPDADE

RUNX1 [2] = target: RUNX1 (UniProt Q01196); assay: RUNX1 binding intensity (PBM fluorescence), RUNX1 alone (arbitrary fluorescence units); higher = stronger binding; details: RUNX1 concentration 2 nM; ETS1 concentration 0 nM
RUNX1, sequence (Q01196 whole entry): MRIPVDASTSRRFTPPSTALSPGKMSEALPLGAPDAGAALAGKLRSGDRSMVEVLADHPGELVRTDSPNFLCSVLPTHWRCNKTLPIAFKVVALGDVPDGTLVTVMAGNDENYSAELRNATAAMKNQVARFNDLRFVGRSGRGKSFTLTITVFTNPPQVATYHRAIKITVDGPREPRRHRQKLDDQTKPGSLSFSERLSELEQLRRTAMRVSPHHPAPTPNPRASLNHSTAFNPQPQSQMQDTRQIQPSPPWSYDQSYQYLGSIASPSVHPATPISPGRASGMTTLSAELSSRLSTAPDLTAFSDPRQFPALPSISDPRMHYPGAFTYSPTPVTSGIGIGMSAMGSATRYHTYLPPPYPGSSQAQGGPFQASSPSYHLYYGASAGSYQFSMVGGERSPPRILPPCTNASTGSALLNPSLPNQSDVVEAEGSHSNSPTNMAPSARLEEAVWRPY
Procedure: (§1)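 Cooperative gcPBM on 36-bp genomic probes with neighbouring ETS1 and RUNX1 sites. Recombinant human RUNX1 (2 nM) was incubated alone or with ETS1 (25 nM) and detected with anti-RUNX1 antibody plus Alexa488 secondary. Values are medians over 4 replicate spots; the RUNX1+ETS1 data were normalised to the RUNX1-only data. The probes sit in constant array flanks that are not printed.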

ETS1 [3] = target: T1, ETS1; assay: ETS1 binding intensity (PBM fluorescence) in presence of RUNX1, normalised to ETS1-only experiment (arbitrary fluorescence units); higher = stronger binding; details: ETS1 concentration 1 nM; RUNX1 concentration 25 nM
RUNX1 [4] = target: RUNX1 (UniProt Q01196); assay: RUNX1 binding intensity (PBM fluorescence) in presence of ETS1, normalised to RUNX1-only experiment (arbitrary fluorescence units); higher = stronger binding; details: RUNX1 concentration 2 nM; ETS1 concentration 25 nM
Procedure: as §1
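Throughout, for RUNX1 binding intensity (PBM fluorescence) in presence of ETS1, normalised to RUNX1-only experiment: Full-length recombinant human ETS1 or RUNX1 bound to double-stranded 36-bp genomic probes on microarrays, detected by protein-specific primary antibody and Alexa488 secondary, spot fluorescence as median of four replicate spots.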
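Throughout, for RUNX1 binding intensity (PBM fluorescence), RUNX1 alone: Full-length recombinant human RUNX1 bound to double-stranded 36-bp genomic probes on a high-density microarray, scored as Alexa488 fluorescence per spot via anti-RUNX1 antibody, median of four replicate spots.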

Row | Sequence | ETS1 binding intensity (ETS1 [1]) | RUNX1 binding intensity (RUNX1 [2]) | ETS1 binding intensity (ETS1 [3]) | RUNX1 binding intensity (RUNX1 [4])
1 | GCGCGGGCAACTTCCGGTGTGGGTGACGAGTGGTGG | 10900 | 778 | 12700 | 2700
2 | TCCAAGGCGGAAAAAACCCGCCCTAAACCGCACCCC | 464 | 1470 | 1040 | 1460
3 | TATCAATAAGGAAGTACAATCACCAAACCACAAGCC | 619 | 1170 | 2700 | 1140
4 | TGTGTAAGAGGAAACACCAAAACCACAAATATGAAA | 736 | 2080 | 3280 | 3530
5 | AGCCACATCCTGGACAAAAGCTGTGGTCTAGTAACC | 430 | 911 | 556 | 2020
6 | CATGGGACCCGGAAGTGTGTGGTAAAGCGCCGGGGC | 3590 | 896 | 9470 | 2350
7 | TGTAAGTCACTTCCTGTCGTGGTCAGGTCTCCTCTC | 8260 | 873 | 7730 | 2370
8 | ACACAGAGAGTGAGAGGAAGTGGTTTAGAGATGAGA | 2440 | 769 | 3210 | 1050
9 | CCGGGACAGGAAGAGGCTGGGGACCGCGGCGAAGGT | 1440 | 710 | 1550 | 1030
10 | CTCCGCCAGCCACCGGAACTGCGGCCCAGCAAAAAG | 2590 | 927 | 2320 | 949
11 | TAGGCAGGCAGGATGTGCCTATAAGCCACATGAATG | 1930 | 726 | 2240 | 962
12 | CTAACCCTGCTTCCTCTTAGTGGTTTCCCCCAACCT | 616 | 1620 | 793 | 3220
13 | GATACCCAGCCAGCGGAAGTGCGGTTAACTGCCCGA | 4460 | 4990 | 18400 | 11100
14 | AGGTTCTCCAGAGGAGGAAGTGGTTTGCTGCAGGCT | 2450 | 755 | 4400 | 971
15 | TATGGCGGGCAGGAAGTGCGGGTGCGCGCCTGCGCA | 4640 | 642 | 5650 | 1360
16 | ATATATCACCCCTTCCTTGCAAAACCACAAGACCAA | 508 | 6030 | 1490 | 8230
17 | CTTAAATGGGAAATGTAGGTGTGGTTAAGTCACAAA | 558 | 859 | 556 | 915
18 | TAGGCTGAAGACTTCCGCCCCGCAGAGGACTTGCCT | 1040 | 839 | 974 | 1170
19 | AGGCAAACAGGATGTTCCTCTCCCACATGCAGACTT | 4200 | 806 | 3770 | 1300
20 | CCGGGACCGGAAGAGGGAGCCGTGGTTGCTGGAACT | 3040 | 744 | 4030 | 1960
